From PubChem BioAssay (NCI) come the findings set out here.

Each structure is given as a SMILES string. The panel holds about 83,000 compounds, 20% with a hit somewhere; the sample as a whole holds those more often.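 How to read the values: 0–100, growth inhibition (40 = 60% inhibited); 0, no net growth; -100 to 0, cell death (-40 = 40% of starting cells died; -100 = all dead).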 A number with no mark means an inactive call. Active and inactive are the calls of the source. How the source made its calls: active means growth percent below 10; inactive means the rest.

For the test, the system named is SK-MEL-2 melanoma. The test is described as follows: NCI-60 one-dose screen, 48 h (100 = growth as untreated, 0 = no growth, -100 = all killed). The conditions noted are these: 10 µM unless noted.
Regarding `O=C(Nc1ccc(F)cc1)Nc1ccc(CCO)cc1`, the growth is 112%. As to `O=[N+]([O-])c1cccc(C2CC(c3ccccc3)=Nc3ccccc3S2)c1` (configuration not stated), the growth is 95.4%.

With `COc1cc(-c2c3sc(=O)[nH]c3nc3c2c(=O)[nH]n3C(C)C)cc2c1OCO2`, the growth was 101%. With `O=C(N/N=C/c1ccc(O)cc1O)c1cccnc1` the figure was 55.6%; with `CCCCCCCCOC(=O)CC[C@@H](C)[C@H]1CC[C@H]2[C@@H]3[C@H](OC(=O)CCN)C[C@@H]4C[C@H](OC(=O)CCN)CC[C@]4(C)[C@H]3C[C@H](OC(=O)CCN)[C@]12C`, 126%; with `CCOC(=O)N1CCN(c2nc(Nc3cc(C)[nH]n3)c3ccccc3n2)CC1`, 52.4%. As for `Cc1ccc(C2CC3c4ccccc4C2C2CCCCN32)cc1` (configuration not stated), the growth was 88.2%. As for `CC#Cc1nc2ccccc2c(=O)[nH]1`, the growth is 45.4%. For the compound `COc1c(C2CC(=O)Nc3c2cnn3Cc2ccco2)cc2c(c1OC)OCO2` (configuration not stated), the growth was 46.3%. With `Oc1ccccc1/C=N/Nc1ccc2ccccc2n1`, the growth is 64.5%. With `Cc1cc(Nc2nc(N3CCN(C)CC3)nc3ccccc23)n[nH]1` the figure was 43.5%. Turning to `COc1cccc2c1C(=O)c1c(O)c3c(c(O)c1C2=O)C[C@@](O)(/C(C)=N/NC(=O)c1ccc(Cl)cc1)C[C@@H]3OC1CC(N)C(O)C(C)O1` (some centres not stated), the growth is -81.1% (active). Consider `C#Cc1nc2ccccc2c(=O)[nH]1`, for which the growth is -21.9% (active). With `O=C1Nc2ccc(Br)cc2C12CC(c1ccccc1)=NN2` (configuration not stated) the figure was 74.9%; with `CCCCCCCCCCCCN1CCCC(C)C1` (configuration not stated), 89.6%; with `Cc1ccc(NC(=O)c2sc3nc4c(cc3c2N)C(=O)CCC4)cc1C`, 37%. With `O=C(NC(Cc1ccccc1)C(=O)CCl)OCc1ccccc1` (configuration not stated), the growth was 8.62% (active). Regarding `COc1c(Cl)cc(Cl)cc1Cl`, the growth is 117%. Consider `COc1cc(C2CC(=O)Nc3c2cnn3Cc2ccco2)cc2c1OCCO2` (configuration not stated), for which the growth was 86.8%. Next, `O=C1Nc2ccccc2/C1=C/C(=N/c1nnc(-c2ccc(Cl)cc2)s1)c1ccccc1`: 97.2%.

On to `CC(=O)OCC(=O)C1CCC=CC1OC(C)=O` (configuration not stated), for which the growth is 88.3%.

`c1c2c(cc3c1OCO3)Cc1cc3c(cc1Cc1cc4c(cc1C2)OCO4)OCO3`: the growth is 115%.
